Inconclusive results are not listed. Calls of active or inactive are those of the source. How the source made its calls, unless noted: active means hit-call score of the fitted dose curve at least 0.9, where 1 is the maximum; inactive means score below 0.9.
Columns and labels:
[1] = biological target: Estrogen receptor (Homo sapiens) (UniProt P03372); experiment: CCTE_Deisenroth_AIME_384WELL_LUC_Active: CCTE's 384-well Estrogen Receptor Transactivation Assay with AIME metabolic competence (ERTA luciferase; metabolism positive), Deisenroth Lab (AID 2284030; active means hit-call score of the fitted dose curve at least 0.9, where 1 is the maximum)
Summary of the method: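 Readout: bioluminescent luciferase induction in VM7Luc4E2 cells 24 hour after receiving medium from a 2 h rat hepatic S9 (induced, alginate microsphere) metabolism step. Concentrations 0.002 - 200 uM; activity scaled to 17beta-estradiol positive control.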

[2] = CCTE_Shafer_MEA_dev_firing_rate_mean: CCTE's Neural Network Formation Assay for Mean Firing Rate, Shafer Lab (AID 2284031);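 on AC50: curve fitted for loss of firing so AC50 reflects decreased mean firing rate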
Summary of the method: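 Extracellular spike frequency, AUC over DIV 5–12 recordings, in rat cortical neuron MEA cultures dosed from plating; loss direction vs DMSO.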

[3] = CCTE_Shafer_MEA_dev_per_burst_spike_percent: CCTE's Neural Network Formation Assay for Percent of Spikes in a Burst, Shafer Lab (AID 2284032);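 on AC50: fitted as a decrease in burst spike percentage below DMSO baseline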
Summary of the method: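 Value is trapezoidal AUC over recordings on days 5, 7, 9 and 12 of the well-mean fraction of spikes falling in single-electrode bursts; rat cortical cultures exposed continuously from plating, treatment renewed DIV 5 and 9, fitted downward against DMSO.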

[4] = biological target: Estrogen receptor (Homo sapiens) (UniProt P03372); experiment: CCTE_Deisenroth_AIME_96WELL_LUC_Active: CCTE's 96-well Estrogen Receptor Transactivation Assay with AIME metabolic competence (ERTA luciferase; metabolism positive), Deisenroth Lab (AID 2284023; active means hit-call score of the fitted dose curve at least 0.9, where 1 is the maximum)
Summary of the method: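 Metabolism-positive mode: induced rat hepatic S9 in alginate microspheres conditions test solutions (0.002 - 200 uM, 10 points) for 2 hours. VM7Luc4E2 ER luciferase reporter cells then exposed 24 h; positive-direction fit against 17beta-estradiol, n=4 typical.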

[5] = biological target: Estrogen receptor (Homo sapiens) (UniProt P03372); experiment: CCTE_Deisenroth_AIME_96WELL_LUC_Inactive: CCTE's 96-well Estrogen Receptor Transactivation Assay without AIME metabolic competence (ERTA luciferase; metabolism negative), Deisenroth Lab (AID 2284025; active means hit-call score of the fitted dose curve at least 0.9, where 1 is the maximum)
Summary of the method: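 Metabolism-negative arm: chemicals (0.002–200 uM, 10 points) incubated 2 h with alginate-water microspheres, then medium moved onto VM7Luc4E2 cells for 24 h luciferase read-out. Positive direction vs 17beta-estradiol; n≥4 experiments.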

[6] = CCTE_Deisenroth_AIME_96WELL_CTox_Active: Cytotoxicity Assessment (CTOX) in CCTE's 96-well Estrogen Receptor Transactivation Assay with AIME metabolic competence (metabolism positive), Deisenroth Lab (AID 2284028; active means hit-call score of the fitted dose curve at least 0.9, where 1 is the maximum)
Protocol: CCTE_Deisenroth_AIME_96WELL (AIME metabolism assay) is a cell-based, single-readout assay that uses VM7Luc4E2, a human mammary gland/breast cell line, with measurements taken at 24 hour after chemical dosing in a 96-well plate.CCTE_Deisenroth_AIME_96WELL_CTox_Active is one of four assay components measured or calculated from the CCTE_Deisenroth_AIME_96WELL assay. It is designed to make measurements of a protease substrate, a type of viability indicator, as detected with substrate cleavage to a fluorescent probe in living cells.CCTE_Deisenroth_AIME_96WELL_CTox_Active is a component of the CCTE_Deisenroth_AIME_96WELL assay that measures the effect of retroftting the VM7Luc ERTA assay with the Alginate Immobolization of Metabolic Enzymes (AIME) metabolism method. AIME is optimized to impart phase I hepatic metabolism using phenobarbital/beta-naphthoflavone induced hepatic S9 from male Sprague Dawley rats. Parent chemicals are incubated for 2 hours in the AIME assay prior to transfer to the VM7Luc ERTA assay plate. […] This endpoint evaluates cytotoxicity in metabolism positive mode. Using a type of flourescent probe in VM7Luc cells, loss-of-signal activity can be used to understand loss of viability. This assay endpoint, CCTE_Deisenroth_AIME_96WELL_CTox_Active, was analyzed with bidirectional fitting in the ERTA assay. […]

[7] = CCTE_Deisenroth_AIME_96WELL_CTox_Inactive: Cytotoxicity Assessment (CTOX) in CCTE's 96-well Estrogen Receptor Transactivation Assay without AIME metabolic competence (metabolism negative), Deisenroth Lab (AID 2284029; active means hit-call score of the fitted dose curve at least 0.9, where 1 is the maximum)
Summary of the method: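 Cytotoxicity in VM7Luc4E2 breast cells was scored as loss of fluorescent signal from a live-cell protease substrate 24 h after exposure, using bidirectional curve fitting. Test media came from a 2 h metabolism-negative pre-incubation (alginate-water, no hepatic S9) of compounds at 0.002-200 uM, with at least four replicates.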

[8] = CCTE_Shafer_MEA_acute_cross_correlation_area: CCTE's Neural Acute Assay for Area of Cross Correlation, Shafer Lab (AID 2284024);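 further: area under pooled inter-electrode spike cross-correlation near zero lag as percent change from own baseline; curves fitted for loss of cross-correlation area so actives lower synchrony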
Protocol: CCTE_Shafer_MEA_acute assay is conducted using Axion Biosystems 48 well microelectrode array (MEA) plates and Maestro recording system. Each well of the MEA plate contains a grid of 16 microelectrodes embedded in the culture surface. Electrically active cells, such as neurons, can be cultured over the electrodes, and electrical activity in these cells can be recorded extracellularly. The spontaneous firing of neurons is captured from each electrode on a microsecond timescale providing both temporally and spatially precise data. […] The CCTE_Shafer_MEA_acute assay uses primary cultures of rat cortical neurons. […] The recordings before and after chemical treatment are used to calculate a percent change in the cross correlation area in each well.Data from the assay component CCTE_Shafer_MEA_acute_cross_correlation_area was analyzed into 1 assay endpoint. This assay endpoint, CCTE_Shafer_MEA_acute_cross_correlation_area, was analyzed in the negative analysis fitting direction relative to DMSO as the negative control and baseline of activity. […]
Spontaneous activity in the cortical cultures was recorded using an Axion Biosystems Maestro 768 channel amplifier and Axion Integrated Studios (AxIS) v1.8 (or later) software. […] Any electrodes with rms noise levels greater than 5 uV were grounded (e.g., no data were recorded). […] Baseline activity (40 min) was recorded before the addition of each compound. […]

[9] = CCTE_Shafer_MEA_acute_cross_correlation_HWHM: CCTE's Neural Acute Assay for Cross Correlation at Half Width at Half Maximum, Shafer Lab (AID 2284026);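 further: percent change per well from pre-dose baseline in spike cross-correlogram half width; hits are a decrease in cross-correlogram half width relative to DMSO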
Summary of the method: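 Read-out: half width at half maximum of action-potential cross-correlogram, percent change versus pre-treatment baseline, fitted in loss direction against DMSO. Rat cortical cultures, DIV 13 or 15, dosed 0.03-40 uM, 40-min recordings at 37 C.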

[10] = CCTE_Shafer_MEA_acute_synchrony_index: CCTE's Neural Acute Assay for Synchrony, Shafer Lab (AID 2284027);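 further: network synchrony index of spontaneous spiking in primary rat cortical neurons on MEAs; fitted for loss of signal so actives lower synchrony relative to DMSO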
Summary of the method: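 Acute exposure of rat primary cortical neurons (DIV 13 or 15) at 0.03-40 uM. Synchrony index, 40 min before vs after, as % change relative to DMSO control.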

Estrogen receptor (Homo sapiens), sequence (P03372 whole entry, looked up): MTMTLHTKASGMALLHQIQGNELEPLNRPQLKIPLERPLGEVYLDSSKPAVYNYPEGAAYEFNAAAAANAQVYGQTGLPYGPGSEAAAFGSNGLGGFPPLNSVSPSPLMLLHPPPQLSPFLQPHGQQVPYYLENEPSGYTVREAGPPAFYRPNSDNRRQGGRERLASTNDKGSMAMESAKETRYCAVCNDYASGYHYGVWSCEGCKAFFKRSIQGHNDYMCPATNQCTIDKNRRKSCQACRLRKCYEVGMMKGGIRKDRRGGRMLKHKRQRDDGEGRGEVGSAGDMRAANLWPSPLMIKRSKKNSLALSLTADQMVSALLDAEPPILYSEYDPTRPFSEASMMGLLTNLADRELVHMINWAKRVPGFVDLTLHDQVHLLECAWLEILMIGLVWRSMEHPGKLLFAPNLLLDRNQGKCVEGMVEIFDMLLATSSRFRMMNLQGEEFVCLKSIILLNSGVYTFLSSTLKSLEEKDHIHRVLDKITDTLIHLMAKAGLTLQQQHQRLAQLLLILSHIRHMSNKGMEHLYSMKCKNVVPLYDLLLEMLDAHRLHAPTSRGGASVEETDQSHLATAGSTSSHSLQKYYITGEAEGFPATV

With `CCCCOC(=O)C(C)O` (centres undefined) the outcome [1] was “inactive”.

In the case of `OCC(F)(F)C(F)(F)C(F)(F)CO`, the outcome [2] is reported as “inactive” and the outcome [3] is reported as “inactive”.

In the case of `CCOC(OCC)OCC`, the outcome [1] is reported as “inactive”.

With `CCN(CCO)S(=O)(=O)C(F)(F)C(F)(F)C(F)(F)C(F)(F)C(F)(F)C(F)(F)C(F)(F)C(F)(F)F` the outcome [2] was “inactive” and the outcome [3] was “inactive”.

In the case of `O=S(=O)(O)CCC(F)(F)C(F)(F)C(F)(F)C(F)(F)F`, the outcome [2] is reported as “inactive” and the outcome [3] is reported as “inactive”.

For `O=C(c1ccccc1)c1ccc(O)cc1O`, the AC50 [1] was 42.3 µM (active).

With `OC(O)C(F)(F)C(F)(F)F` the outcome [2] was “inactive” and the outcome [3] was “inactive”.

With `OCC1CCCO1` (centres undefined) the outcome [1] was “inactive”.

With `C=CC(=O)OCCC(F)(F)C(F)(F)C(F)(F)C(F)(F)F` the outcome [2] was “inactive” and the outcome [3] was “inactive”.

In the case of `NC(=O)C(F)(F)C(F)(F)C(F)(F)C(F)(F)C(N)=O`, the outcome [2] is reported as “inactive” and the outcome [3] is reported as “inactive”.

In the case of `OCC(F)(F)C(F)(F)C(F)(F)C(F)(F)C(F)(F)C(F)(F)C(F)(F)C(F)(F)CO`, the outcome [2] is reported as “inactive” and the outcome [3] is reported as “inactive”.

In the case of `OCC(O)CC(F)(F)C(F)(F)C(F)(F)C(F)(F)F` (centres undefined), the outcome [2] is reported as “inactive” and the outcome [3] is reported as “inactive”.

With `CCCCCCCC/C=C\CCCCCCCC(=O)OCC(O)CO` (centres undefined) the outcome [1] was “inactive”.

With `C=CC(=O)OCC(F)(F)C(F)(F)C(F)(F)COC(=O)C=C` the AC50 [2] was 4.71 µM (active) and the AC50 [3] was 4.39 µM (active).

For `CC(=O)CCC(C)C`, the outcome [1] was “inactive”.

For `OCCCCC(F)(F)C(F)(F)C(F)(F)C(F)(F)F`, the outcome [2] was “inactive” and the outcome [3] was “inactive”.

For `Cc1ccc(O)c(-n2nc3ccccc3n2)c1`, the AC50 [4] was 21.7 µM (active), the AC50 [5] was 10.2 µM (active) and the outcome [6] was “inactive”. For the same compound, the outcome [7] was “inactive” and the AC50 [1] was 51.3 µM (active).

With `O=C(O)C(F)(F)C(F)(F)C(F)(F)OC(F)(F)F` the outcome [2] was “inactive” and the outcome [3] was “inactive”.

For `FC(F)(F)C(F)(F)C(F)(F)C(F)(F)C(F)(F)C(F)(F)C(F)(F)CCI`, the outcome [2] was “inactive” and the outcome [3] was “inactive”.

For `O=C1C=CC(=O)N1c1ccccc1`, the outcome [1] was “inactive”.

In the case of `NC(O)(C(F)(F)F)C(F)(F)F`, the outcome [2] is reported as “inactive” and the outcome [3] is reported as “inactive”.

For `OCC(F)(F)C(F)(F)C(F)(F)C(F)(F)C(F)(F)C(F)(F)CO`, the outcome [2] was “inactive” and the outcome [3] was “inactive”.

With `CO[Si](C)(CCC(F)(F)C(F)(F)C(F)(F)C(F)(F)C(F)(F)C(F)(F)F)OC` the outcome [2] was “inactive” and the outcome [3] was “inactive”.

With `CC(C)(C)c1cc(Cc2cc(C(C)(C)C)c(O)c(C(C)(C)C)c2)cc(C(C)(C)C)c1O` the outcome [1] was “inactive”.

In the case of `N#Cc1ccccc1O`, the outcome [1] is reported as “inactive”.

For `NC(=O)C(F)(F)C(F)(F)C(F)(F)C(F)F`, the outcome [2] was “inactive” and the outcome [3] was “inactive”.

For `CNS(=O)(=O)C(F)(F)C(F)(F)C(F)(F)C(F)(F)C(F)(F)C(F)(F)C(F)(F)C(F)(F)F`, the outcome [2] was “inactive” and the outcome [3] was “inactive”.

With `O=S(=O)(O)CCC(F)(F)C(F)(F)C(F)(F)C(F)(F)C(F)(F)C(F)(F)C(F)(F)C(F)(F)F` the outcome [2] was “inactive” and the outcome [3] was “inactive”.

In the case of `CCN=C1C=CC(=C(c2ccc(N(CC)CC)cc2)c2ccc(N(CC)CC)cc2)c2ccccc21`, the AC50 [8] is reported as 0.302 µM (active), the AC50 [9] is reported as 0.883 µM (active) and the AC50 [10] is reported as 0.541 µM (active).

In the case of `NC(=O)C(F)(F)C(F)(F)C(F)(F)F`, the outcome [2] is reported as “inactive” and the outcome [3] is reported as “inactive”.

For `CCCCC(CC)COC(=O)c1ccc(N(C)C)cc1` (centres undefined), the outcome [4] was “inactive”, the AC50 [5] was 16.2 µM (active) and the outcome [6] was “inactive”. For the same compound, the outcome [7] was “inactive”.
